Measured values reported in PubChem BioAssay AID1159580 (chemical genetic matrix, 2015).
“And” between values parts separate entries of the source, which are not always exact repeats. Equal entries are not always repeated. The campaign covered roughly 5,500 compounds. About 2,000 (36%) were called active. Roughly 18% stayed inconclusive and do not appear here. No stated cut-off is given here; in the data, active means normalized growth mostly below about 0.91 (no sharp cut-off); inconclusive means no clear call, values can overlap the other calls; inactive means mostly above about 0.92. The list shows a part of the results.

Test: chemical genetic growth profiling, strain panel (AID 1159580);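 further: tested at 20 µM; growth read once vehicle control cultures reached saturation at 30 °C; 1 = growth at the plate median or of vehicle wells; lower values mean less growth of the strain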
Conditions: S. cerevisiae deletion strains, growth OD

Measured: normalized growth

O=C(O)/C=C/c1ccc(O)c(O)c1
inactive: locus YAL021C, strain ccr4, active compounds read low 0.981 | locus YAL026C, strain drs2, active compounds read low 1 | locus YAL030W, strain snc1, active compounds read low 1 | locus YAL040C, strain CLN3, active compounds read low 1.02 | locus YBL061C, strain skt5, active compounds read low 0.996 | locus YBR009C, strain hhf1, active compounds read low 0.995 | locus YBR021W, strain FUR4, active compounds read low 1.01 | locus YBR023C, strain chs3, active compounds read low 1 | locus YBR171W, strain sec66, active compounds read low 1 | locus YBR229C, strain ROT2, active compounds read low 1.01 | locus YBR231C, strain swc5, active compounds read low 1 | locus YBR279W, strain paf1, active compounds read low 0.995 | locus YCL011C, strain gbp2, active compounds read low 1.01 | locus YCL016C, strain dcc1, active compounds read low 1 | locus YCL029C, strain bik1, active compounds read low 1.01 | locus YCL061C, strain MRC1 (second series), active compounds read low 1.01 | locus YCL061C, strain MRC1, active compounds read low 1 | locus YCL069W, strain vba3, active compounds read low 1 | locus YCR088W, strain abp1, active compounds read low 1 | locus YDL005C, strain med2, active compounds read low 1 | locus YDL035C, strain GPR1, active compounds read low 1.02 | locus YDL040C, strain nat1, active compounds read low 1 | locus YDL074C, strain BRE1, active compounds read low 1.05 | locus YDL101C, strain DUN1, active compounds read low 1.01 | locus YDL134C, strain PPH21, active compounds read low 1 | locus YDL185W, strain tfp1, active compounds read low 1 | locus YDL192W, strain arf1, active compounds read low 1 | locus YDR001C, strain nth1, active compounds read low 1 | locus YDR069C, strain doa4, active compounds read low 1.01 | locus YDR101C, strain arx1, active compounds read low 1 | locus YDR137W, strain rgp1, active compounds read low 0.998 | locus YDR150W, strain NUM1, active compounds read low 1.01 | locus YDR159W, strain sac3, active compounds read low 1 | locus YDR162C, strain NBP2, active compounds read low 1 | locus YDR195W, strain ref2 0.977 | locus YDR297W, strain sur2, active compounds read low 1.01 | locus YDR318W, strain mcm21, active compounds read low 1 | locus YDR334W, strain swr1, active compounds read low 0.993 | locus YDR335W, strain msn5, active compounds read low 0.99 | locus YDR388W, active compounds read low 1.01 | locus YDR392W, strain spt3, active compounds read low 1.03 | locus YDR502C, strain sam2, active compounds read low 0.996 | locus YEL003W, strain gim4, active compounds read low 1.01 | locus YEL037C, strain rad23, active compounds read low 0.991 | locus YEL061C, strain CIN8 (second series), active compounds read low 1 | locus YEL061C, strain CIN8, active compounds read low 1.01 | locus YER002W, strain NOP16, active compounds read low 1.02 | locus YER015W, strain faa2, active compounds read low 1 | locus YER016W, strain bim1, active compounds read low 1.01 | locus YER110C, active compounds read low 1.02 | locus YER111C, strain swi4, active compounds read low 0.981 | locus YER155C, strain BEM2 (second series), active compounds read low 1.03 | locus YER155C, strain BEM2, active compounds read low 1 | locus YER167W, strain BCK2, active compounds read low 1.02 | locus YFR010W, strain ubp6, active compounds read low 1 | locus YGL078C, strain dbp3, active compounds read low 0.997 | locus YGL086W, strain mad1, active compounds read low 1.03 | locus YGL167C, strain pmr1, active compounds read low 1 | locus YGL173C, strain kem1, active compounds read low 1 | locus YGL227W, strain vid30, active compounds read low 1.01 | locus YGL240W, strain doc1, active compounds read low 1 | locus YGL248W, strain PDE1, active compounds read low 0.999 | locus YGL253W, strain hxk2, active compounds read low 1 | locus YGR078C, strain PAC10, active compounds read low 1 | locus YGR135W, strain pre9, active compounds read low 1.01 | locus YGR229C, strain SMI1, active compounds read low 1.01 and 1.04 | locus YGR252W, strain gcn5, active compounds read low 0.981 | locus YHR013C, strain ard1, active compounds read low 0.993 | locus YHR027C, strain rpn1, active compounds read low 0.992 | locus YHR030C, strain SLT2, active compounds read low 1.01 | locus YHR079C, strain IRE1 (second series), active compounds read low 1.03 | locus YHR079C, strain IRE1, active compounds read low 0.993 | locus YHR094C, strain hxt1, active compounds read low 1.01 | locus YHR129C, strain ARP1, active compounds read low 1.02 | locus YHR142W, strain chs7, active compounds read low 1.01 | locus YHR200W, strain rpn10, active compounds read low 1.03 | locus YIL066C, strain RNR3, active compounds read low 1.01 | locus YIL073C, strain SPO22, active compounds read low 1.04 | locus YIL125W, strain kgd1, active compounds read low 1.01 | locus YIR030C, strain dcg1, active compounds read low 1 | locus YJL092W, strain hpr5, active compounds read low 1 | locus YJL095W, strain BCK1 (second series), active compounds read low 0.994 | locus YJL095W, strain BCK1, active compounds read low 0.996 and 1.01 | locus YJL115W, strain asf1, active compounds read low 0.991 | locus YJL129C, strain trk1, active compounds read low 1 | locus YJL134W, strain LCB3, active compounds read low 1.01 | locus YJL154C, strain vps35, active compounds read low 0.999 | locus YJL164C, strain tpk1, active compounds read low 1.01 | locus YJL166W, strain qcr8, active compounds read low 1 | locus YJL168C, strain set2, active compounds read low 1 | locus YJL187C, strain SWE1 (second series), active compounds read low 1 | locus YJL187C, strain SWE1, active compounds read low 0.998
